Source: PubChem BioAssay AID1839 (Johns Hopkins Ion Channel Center, 2009)
Screen size: about 2,400 compounds; about 220 (9.2%) were called active. What follows is part of a selection rich in actives, with near analogues and random picks from the rest. Values without a mark were called inactive.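 How the source made its calls: active means signal change above the mean of dofetilide-free buffer controls plus 3 SD, so a positive margin; inactive means the rest.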

Assay: nonspecific flux effects in parental CHO-K1, confirmation, counter-screen for hERG block protection project, cell-based, CHO-K1 parental line, FluxOR thallium flux (AID 1839);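 further: compounds applied alone with no dofetilide to cells lacking hERG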
Settings: CHO-K1 parental cells, FluxOR thallium flux fluorescence; at 10 µM

SMILES | signal change vs control minus 3*SD hit threshold (margin above threshold, higher = more increase)
O=c1c2cc(Cl)ccc2nc(-c2ccc(Cl)c(Cl)c2)n1O | 62.4% (active)
CSC(=S)N/N=C/c1ccc(Br)cc1 | -17.6%
O=c1c2cc(Cl)ccc2nc(-c2ccc([N+](=O)[O-])cc2)n1O | 4.5% (active)
O=C(NN=C1c2ccccc2-c2ccccc21)c1ccccc1 | -27.5%
Cc1ccc(C(=C2C3C=CC2C2C(=O)NC(=O)C32)c2ccc(C)cc2)cc1 (configuration not stated) | -28.1%
CCCCCn1c(=S)[nH]c2ncccc2c1=O | -0.3%
CC(=O)c1c(N2CCN(Cc3ccccc3)CC2)[nH]c(-c2ccccc2)nc1=S | -16.4%
C=CCn1c(SCc2ccc(C(=O)O)cc2)nc2sc(C)c(C)c2c1=O | 7% (active)
CN(C(=O)CSc1ncnc2sc(-c3ccccc3)cc12)C1CCS(=O)(=O)C1 (configuration not stated) | 24.3% (active)
Cc1cc(=O)[nH]c(SCC(=O)NC2CCCCC2)n1 | -27%
CCOc1ccc2nc(/N=C/c3c(C)[nH]n(-c4ccccc4)c3=O)sc2c1 | 53.3% (active)
O=S(=O)(NC(=S)NC1CCCCC1)c1ccc(Cl)cc1 | -16.4%
Cc1ccc(-c2csc(=S)[nH]2)cc1 | 59.2% (active)
O=C(Cn1cncn1)c1ccccc1Br | -37.9%
COCCNC(=O)C1CCN(S(=O)(=O)N2CCC3(CC2)OCCO3)CC1 | -40.3%
O=C(NC(=S)Nc1nc(-c2ccc([N+](=O)[O-])cc2)cs1)c1ccco1 | 1% (active)
O=C(O)c1ccccc1NC(=O)c1cc2ccccc2oc1=O | -21.3%
Cc1cccc(C(=O)NC(=S)NNC(=O)c2ccc(Cl)cc2)c1 | -44.5%
COc1ccc(OC)c(NC(=O)C(=O)NNC(=O)c2cccs2)c1 | -26.1%
Cc1ccsc1CN(C(=O)c1ccc([N+](=O)[O-])cc1)C1CCS(=O)(=O)C1 (configuration not stated) | -32.2%
O=C(NCC(c1cccs1)N1CCOCC1)c1cc(S(=O)(=O)N2CCOCC2)ccc1F (configuration not stated) | -28.4%
O=c1c2c3c(sc2[nH]c(=S)n1Cc1ccco1)CCC3 | -6.1%
CNC(=O)c1ccc(NC(=O)CN2c3cccc4cccc(c34)S2(=O)=O)cc1 | -22%
N#CCCN(Cc1ccccc1)C(=S)NC(=O)c1ccccc1 | -30.7%
Cc1ccc(/C=N/N2C(=O)c3ccccc3NC2c2ccc(C)cc2)cc1 (configuration not stated) | -30%
CCCSc1cc(NCCOC(C)=O)c([N+](=O)[O-])c2nonc12 | -28.6%
Cn1c(=O)c(-c2cc(=O)[nH][nH]2)c(O)c2ccccc21 | -23.6%
